Statin myotox sup – suppressors of statin myotoxicity in C2C12 myotubes, primary screen, cell-based, single point, plate reader; C2C12 myotubes + simvastatin, ATP luminescence, 48 h; scaled: DMSO 0, geranylgeraniol control 100; rescue of ATP level, % at 7.49 µM; hit rate 0.78% among 330,000;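 active = mean ATP rescue above about 67%, or every replicate alone reaching that limit, limit read from the data, passing the limit was not always enough; inconclusive = no clear call, values can overlap the other calls; inactive = mean under the limit and some replicate under it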;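 note: myotubes were challenged with 10 µM simvastatin during compound exposure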
EBV LMP1 NFkB – EBV LMP1-driven NF-kappaB luciferase reporter inhibitors, primary screen, cell-based, luminescence, single point | LMP1-induced NF-kappaB luciferase reporter cells | inhibition, % at 12.5 µM | hit rate 0.69% among 350,000; in the data active = inhibition above about 41%; inconclusive = no clear call, values can overlap the other calls;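 note: 0% = neutral control wells and 100% = reference inhibitor control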
TRPM1 prom inh – inhibitors of MITF-dependent TRPM1 promoter reporter, primary screen, cell-based, SK-MEL-5, single point, luciferase; inhibition, % at 12.5 µM; SK-MEL-5 TRPM1 promoter luciferase, 24 h; AID 488899, 2010; hit rate 0.83% among 330,000;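 active = mean inhibition across replicates of 60% or more, whatever share of single replicates reaches that level; inconclusive = some that reach 60%, reason not given; inactive = mean inhibition across replicates below 60%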
Wnt bcat act – Wnt/beta-catenin pathway activators, primary screen, cell-based, plate reader, single point | activation, % at 9.35 µM | Wnt/beta-catenin reporter cell assay, activator | hit rate 1.2% among 300,000 | AID 743398, 2014; in the data active = activation above about 30%, passing the limit was not always enough; inconclusive = no clear call, values can overlap the other calls;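 note: 0% = neutral control wells and 100% = positive control wells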
MITF act – activators of MITF-driven TRPM1 promoter reporter, primary screen, cell-based, SK-MEL-5, luciferase, single point; SK-MEL-5 TRPM1-promoter luciferase, 24 h; % of positive control, neutral wells = 0; activation, % at 12.5 µM; hit rate 0.75% among 300,000;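 active = mean activation of at least 80% with every replicate also reaching 80%; inconclusive = mean reaches 80% but some replicate falls short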;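 note: 0% = neutral control wells and 100% = parthenolide positive control wells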
esBAF inh – Bmi1 luciferase reporter increase in mESCs, primary screen, esBAF inhibitor project, mouse ES cells, Bmi1 luciferase knock-in, single point. 24 h; 100% = twice the neutral-well signal. reporter increase, % at 12.5 µM. hit rate 2% among 350,000; in the data active = activation above about 40%; inconclusive = no clear call, values can overlap the other calls;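 note: 0% = median of the plate's neutral control wells and 100% = double that signal; a rise in the Bmi1 reporter signal indicates esBAF inhibition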
* hit, by the source's call; ? = inconclusive; / = no result shown. Most compounds without a hit are left out; they make up all but 4% or so of the library.

SMILES	Statin myotox sup	EBV LMP1 NFkB	TRPM1 prom inh	Wnt bcat act	MITF act	esBAF inh
Cc1cc(C(=O)Nc2ccc3c(c2)OCO3)no1	-2.3	-24.4	-104.8	22.3	106.0*	?
O=C(Nc1cccc(Cl)c1)N1C[C@H]2[C@@H](c3ccccc31)[C@@H](CO)N2C(=O)c1cccnc1	-12.7	/	/	/	/	3.4
Cc1cc(C)nc(SCc2nnc(SCC(N)=O)n2Cc2ccco2)n1	/	-5.2	6.9	-2.4	/	-2.9
CCn1nnnc1SCC(=O)N1CCN(c2ccccc2)CC1	/	-1.9	-15.7	0.7	/	/
Cc1ccc(C2=N/C(=C\N3CCCCC3)C(=O)O2)cc1	-4.0	-23.8	-84.4	62.8*	?	35.7
CCn1c(C)nc2cc(C(=O)N/N=C(\C)c3ccccc3O)ccc21	/	-31.3	-82.7	5.5	89.6*	/
CN(C)/C=C/C=C1C(=O)CCCC1=O	2.1	2.0	6.5	72.7*	-2.6	-1.7
c1ccc(COc2ccc(-c3cc4nc(NCCN5CCOCC5)ccn4n3)cc2)cc1	12.6	/	/	-2.7	/	49.4*
COc1cc(Cl)ccc1OCc1cc(C(=O)NC(C)Cc2cnccn2)no1 (stereo unspecified)	-0.5	-27.7	-81.5	47.0*	88.3*	66.6*
O=C1NC(=O)C2(CCc3ccccc32)N1 (stereo unspecified)	65.2*	6.0	-0.2	0.5	2.9	-7.6
Clc1cccc(/C=N/Nc2nc(Cl)nc3ccccc23)c1	7.5	-50.9	-55.0	9.9	/	52.2*
CC1Cc2nc(SCC(=O)Nc3ccc4c(c3)OCO4)n(Cc3ccccc3)c(=O)c2S1 (stereo unspecified)	-0.6	-39.6	-57.6	/	59.0	63.9*
COc1cccc(OCc2nc3ccccc3c(=O)n2N)c1	/	-16.9	-32.8	-2.9	33.5	46.6*
COc1ccc(-c2nc(CS(=O)(=O)CC(=O)Nc3ccc(Cl)cc3)c(C)o2)cc1	10.5	4.6	-12.0	-2.1	13.6	66.4*
Cc1c(-c2ccccc2)nnn1-c1ccc(F)cc1F	1.2	-10.7	-77.8	9.9	73.1	50.7*
CCNC(=O)C[C@@H]1CC[C@@H]2[C@H](COC[C@H](O)CN2C(=O)Nc2ccc3c(c2)OCO3)O1	2.4	/	/	/	/	43.8*
O=C(/C=C/c1ccc(Cl)cc1)N1CCN(c2c(Cl)cccc2[N+](=O)[O-])CC1	/	8.3	-1.7	-2.9	1.2	/
CO[C@H]1CN(C)C(=O)c2ccc(NC(=O)Nc3ccc4c(c3)OCO4)cc2OC[C@@H](C)NC[C@@H]1C	1.4	/	/	/	/	56.4*
Cc1ccc(S(=O)(=O)c2c(CO)c(-c3ccccc3)nn2C)cc1	/	-1.4	16.7	-1.4	-15.6	/
CC(C)CCn1c(=O)c2ccccc2n2c(CN3C(=O)NC4(CCC(C)CC4)C3=O)nnc12 (stereo unspecified)	93.0*	-9.7	13.0	-5.2	-8.9	-5.1
CC(=O)NC12CC3CC(C1)CC(C(=O)N1CCN(S(=O)(=O)c4ccccc4C#N)CC1)(C3)C2	0.8	-18.7	-25.0	-2.9	23.5	5.5
Cc1ccc(O)c(N/C=C/C(=O)c2ccc(F)cc2)c1	44.2	-7.8	-64.8	-1.9	69.3	63.3*
N/C(=N\OC(=O)COc1ccccc1)c1cccnc1	/	-15.8	-96.6	29.4	103.7*	/
O=C(CNC(=O)c1ccccc1)OC1CCCCC1	/	-9.8	-43.6	47.1*	47.4	/
Cc1ccc(NCC(=O)c2ccccc2)cc1Cl	-19.4	-2.3	-9.1	/	11.9	34.6
SMILES	Statin myotox sup	EBV LMP1 NFkB	TRPM1 prom inh	Wnt bcat act	MITF act	esBAF inh
CC(=O)c1cc(O)c2ccccc2c1O	-5.5	-5.3	5.6	1.6	-3.8	19.8
CCOC(=O)C1=C(O)/C(=C/c2ccc(CNC(=O)C(=O)Nc3ccc(C)cc3)o2)N=C1C	/	76.9*	11.0	/	-7.5	/
CC(NC(=O)CN(C)CC(=O)Nc1ccc(Cl)c(C(F)(F)F)c1)c1ccccc1 (stereo unspecified)	-11.3	0.3	13.9	-1.0	-12.7	-7.9
C/C(N)=C(/C#N)C(=O)CSc1nnc(Nc2ccccc2C)s1	/	-3.2	-3.5	/	3.4	/
Cc1[nH]n(-c2ccccc2)c(=O)c1/C=N/NC(=O)c1cccc(F)c1	2.2	38.9	0.6	1.7	-1.5	-35.2
Cc1ccsc1/C=N/Nc1nc2ccccc2[nH]1	/	-21.7	-44.8	115.2*	48.4	/
CC1(C)CC(=O)C2=C(C1)Nc1ccccc1NC2c1ccc(F)cc1 (stereo unspecified)	10.8	-2.1	1.4	1.4	-2.1	2.8
COc1cc2c(cc1NC(=O)c1cccc(S(=O)(=O)N(C)C)c1)oc1ccccc12	/	-64.2	-19.7	40.6*	21.5	/
CCCn1c(/C=N/Nc2nc3ccccc3[nH]2)nc2ccccc21	/	47.3*	25.1	22.1	-21.4	/
CC(=O)N1CCN(C(=O)CCNC(=O)c2ccc(Br)cc2)CC1	-0.7	-8.0	3.4	-1.0	-3.3	4.5
O=C(NCCc1ccccc1F)c1cccc2cccnc12	7.8	-25.0	-80.1	23.4	76.0	66.3*
CC(C)N1C(=O)C2C(C(=O)NCc3ccccc3)C3C=CC2(O3)C1C(=O)NC(C)(C)C (stereo unspecified)	-1.3	-1.2	-8.1	/	10.6	3.1
CN(C)S(=O)(=O)c1ccc(Cl)c(NC(=O)CSc2nc3c(cc2C#N)C(=O)CC(C)(C)C3)c1	/	-8.0	-0.7	-1.5	-1.9	/
C[C@@H]1CCCCO[C@H](CN(C)Cc2ccc(Cl)c(Cl)c2)[C@@H](C)CN([C@H](C)CO)C(=O)c2cc(NC(=O)CCC(F)(F)F)ccc2O1	/	/	/	/	/	-4.2
Cc1ccc2nsnc2c1NC(=O)c1ccc(-c2cc(Cl)ccc2Cl)o1	/	1.9	71.9*	/	-73.2	/
Cc1c(C(=O)NNC(=O)c2ccccc2O)oc2ccccc12	7.9	7.1	/	0.7	/	59.0*
CCOc1ccc2nc(NC(=O)Nc3ccccc3)sc2c1	/	-64.7	-58.2	/	63.5	/
COc1cc(C(=O)Nc2ccc(Cl)c(C(F)(F)F)c2)cc(OC)c1OC	-6.8	2.3	-4.5	-4.7	9.5	2.1
CCOc1ccc(S(=O)(=O)Nc2ccc3c(c2)OCO3)c2cccnc12	20.4	4.5	1.1	4.0	1.2	15.5
COCCNC(=O)CSc1ccccc1C(=O)O	/	-7.2	-2.2	0.3	1.6	/
Cc1ccc(S(=O)(=O)NC(=O)Nc2cc(C)on2)cc1	3.5	9.5	-2.0	-0.2	4.4	9.5
Cc1cccc(NC(=O)Cc2noc3ccccc23)c1	5.0	-4.5	-47.8	/	/	60.0*
COc1ccc(S(=O)(=O)Nc2ccc3c(c2)CC(=O)N([C@H](C)CO)C[C@@H](C)[C@@H](CN(C)Cc2ccc(C(F)(F)F)cc2)O3)cc1	?	/	/	/	/	-1.8
CC(=O)N(C)/C=C1\Sc2ccccc2C1=O	/	-9.4	-0.5	0.5	/	26.3
